Most compounds without a hit are left out; they make up all but 19% or so of the library.
HepG2 tox: kills HepG2 cells in TGF-b inhibitor counter-screen; HepG2 CAGA-GFP viability, ATP luminescence, 18 h; Potency, µM (doses to about 46.1 µM), inactives show top-dose activity change, negative = cytotoxicity, hits mostly cytotoxic; hit rate 0.76% among 410,000; also: potency is read from the fitted curve at half-maximal effect
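HepG2 CAGA-GFP cells (1000/well, DMEM with 1% FBS) received compound, then TGF-beta at 500 pg/mL final, and were incubated 18 hours at 37 degrees C. Viability was read by CellTiter-Glo luminescence. Media-only wells were set as complete cell-killing and DMSO as no toxicity.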
TGFb inhibitor: inhibitors of TGF-b signaling. HepG2 CAGA-GFP TGF-b/SMAD3 reporter, GFP fluorescence, 18 h; TGF-beta stimulated, 500 pg/mL final. hit rate 1.2% among 410,000. Potency, µM (titrated, usually from 46.1 µM), inactives show top-dose activity, negative = inhibition, most hits filed as inhibitors; also: potency is read from the fitted curve at half-maximal effect; % is scaled to controls: 0 for no effect and ±100 for the full control effect; nearly all actives have a fitted effect of over 65% in size
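First, reporter cells (HEPG2 CAGA-GFP) rested 2 h at 37 degrees C. Next, compounds were pinned in and TGF-beta added to 500 pg/mL final. After 18 h, GFP was imaged per cell and summed per well.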
TDP1 cell CPT: DT40-hTDP1 cell growth loss with CPT; chicken DT40 Tdp1-/-;hTDP1 cells + 20 nM CPT, ATP luminescence, 48 h; hit rate 12% among 420,000; AID 686979; Potency, µM (doses to about 46.2 µM), inactives show top-dose activity change, negative = growth inhibition, most hits filed as inhibitors; also: potency is read from the fitted curve at half-maximal effect; % is scaled to controls: 0 for no effect and ±100 for the full control effect; nearly all actives have a fitted effect of over 55% in size
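Cell growth measured by CellTiter-Glo luminescence after a minimum 48 h, 37 C compound exposure with 20 nM CPT in Tdp1-knockout DT40 cells stably expressing hTDP1, seeded 400/well; qHTS titration format.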
TDP1 inh: inhibitors of human tyrosyl-DNA phosphodiesterase TDP1. Q9NUW8. recombinant TDP1, AlphaScreen DNA substrate cleavage. Potency, µM (top dose mostly 130 µM), without a hit: top-dose activity change, negative = inhibition, actives largely listed as inhibitors. hit rate 0.28% among 350,000. AID 485290; also: potency is read from the fitted curve at half-maximal effect; % is scaled to controls: 0 for no effect and ±100 for the full control effect; nearly all actives have a fitted effect of over 40% in size
Target sequence (Q9NUW8 whole entry, looked up): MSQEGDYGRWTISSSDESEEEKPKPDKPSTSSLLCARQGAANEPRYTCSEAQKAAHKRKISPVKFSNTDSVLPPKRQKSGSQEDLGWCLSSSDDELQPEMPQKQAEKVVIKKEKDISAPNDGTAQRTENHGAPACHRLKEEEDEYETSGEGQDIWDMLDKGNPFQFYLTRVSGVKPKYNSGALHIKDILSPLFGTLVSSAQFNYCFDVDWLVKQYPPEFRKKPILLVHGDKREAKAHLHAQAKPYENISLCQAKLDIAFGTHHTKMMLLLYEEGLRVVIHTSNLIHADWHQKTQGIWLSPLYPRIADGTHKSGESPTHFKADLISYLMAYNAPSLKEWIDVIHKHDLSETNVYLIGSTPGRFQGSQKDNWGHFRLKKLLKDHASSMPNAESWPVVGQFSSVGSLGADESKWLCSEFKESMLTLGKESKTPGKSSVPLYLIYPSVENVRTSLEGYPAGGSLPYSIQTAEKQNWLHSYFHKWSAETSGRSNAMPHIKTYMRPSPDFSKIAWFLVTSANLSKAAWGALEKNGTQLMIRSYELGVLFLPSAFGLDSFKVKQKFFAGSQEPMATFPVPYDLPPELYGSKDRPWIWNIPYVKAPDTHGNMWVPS
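Enzyme-compound mixtures sat 15 min at room temperature, followed by a 5 min reaction with 15 nM final substrate and 10 min with AlphaScreen beads. Recombinant human Tdp1 was used at 1 nM final.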
IL-1B inflam inh: blocks inflammasome-driven IL-1 beta release. THP-1 LPS/ATP IL-1B secretion, AlphaLISA, 16 h; hits give low values. activity change, % at 57.5 µM. hit rate 4.7% among 360,000. AID 743279; in the data active = activity change below about -50%; inconclusive = mostly about -30% to -49%; also: % is scaled to controls: 0 for no effect and ±100 for the full control effect
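Secreted IL-1B measured by AlphaLISA bead assay after 16 h compound exposure of THP-1 cells; compounds (final up to 57.5 uM) added 1 h before LPS (250 ng/mL) and ATP (1.25 mM) stimulation; lower signal means less secretion.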
DT40 TDP1 no CPT: qHTS for Inhibitors of human tyrosyl-DNA phosphodiesterase 1 (TDP1): qHTS in cells in absence of CPT. hit rate 15% among 420,000. Potency, µM (titrated, usually from 46.2 µM), without a hit: at the highest dose activity change, negative = growth inhibition, usual class: inhibitors. DT40 Tdp1-/- hTDP1 cells, no CPT, ATP luminescence, 48 h; also: potency is read from the fitted curve at half-maximal effect; % is scaled to controls: 0 for no effect and ±100 for the full control effect; nearly all actives have a fitted effect of over 55% in size
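Compound effects on proliferation are scored in DT40 Tdp1-/-;hTDP1 cells in the absence of CPT. ATP levels (CellTiter-Glo luminescence) are recorded after a ≥48 hr, 37 °C incubation.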
The depositor's hits bear a star; ? = inconclusive; . = no result shown; ! = not confirmed by another sample; [ ] = remark or other dose. Unless noted, calls follow the shape of the dose curve; as a rule, active = well fitted curve in the direction sought with a large enough effect; inconclusive = small, poorly fitted or top-dose-only effect, or another doubt; inactive = no such curve, though single readings can be large; an effect the other way counts as inactive or inconclusive.

SMILES	HepG2 tox	TGFb inhibitor	TDP1 cell CPT	TDP1 inh	IL-1B inflam inh	DT40 TDP1 no CPT
Cc1ccc(Cl)cc1NC(=O)C1CCN(S(=O)(=O)c2cccc3nonc23)CC1	-8%	-11%	-9%	3%	.	-28%
O=C([C@@H]1CCCN1C(=O)c1cccs1)N1CCN(S(=O)(=O)c2cccc(F)c2)CC1	7%	14%	-16%	0%	8	0%
COc1cc(CNC(C)C)ccc1OCC(=O)Nc1cccc2ccccc12	-7%	5%	26µM*	5%	-20	18µM*
COc1ccc2c(c1)-c1nc(-n3ncc(C(=O)NCc4cccc(C)n4)c3C3CC3)ncc1CC2	.	.	1%[9.04 µM]	.	.	-16%
O=C(O)c1cccc(NC(CNS(=O)(=O)c2ccc(Cl)cc2)c2ccccc2)c1 (configuration not stated)	2%	-22%	0%	1%	23	4%
Cc1ccc(NS(=O)(=O)c2cc3c(cc2/C=C/c2ccccc2)NC(=O)CO3)cc1C	.	.	.	0%	.	.
CCCn1c(=O)n(-c2ccccc2Cl)c(=O)c2sc3ccccc3c21	-1%	-9%	?	-6%	.	?
COc1ccc(/C=C2\SC(=Nc3ccccc3Cl)NC2=O)c(OC)c1	-14%	-11%	26µM*	.	-52*	15µM*
CCN(CC(=O)Nc1ccc2c(c1)OCCO2)C(=O)/C=C/c1cccc(OC)c1OC	-2%	23%	-5%	.	-3	-1%
Cc1ccc2c(c1)c1c(c(=O)n(-c3ccccc3)c(=O)n1Cc1ccccc1C)n2C	-1%	31%	-3%	-3%	.	-16%
Cc1ccc(CCNC(=O)c2ccc(CSCc3ccccc3Cl)o2)cc1	-40%	-61%	?	3%	.	?
COc1cc2c(c(OC)c1OC)-c1ccc(N(C)CC(OC)OC)c(=O)cc1[C@@H](NC(C)=O)CC2	0%	?	1.3µM*	.	74	0.65µM*
CCCCC(=O)N(C)c1c(C)nc2ccc(C(=O)N(C)Cc3ccco3)cn12	0%	24%	-20%	.	26	-18%
O=C(NNc1nc2ccc(Cl)cc2s1)c1cc(-c2cccs2)nc2ccccc12	-61%	8.9µM*	2.6µM*	9%	174	5.2µM*
CC(C)CCn1cnc2c(sc3nc4c(cc32)CSC(C)(C)C4)c1=O	-3%	?	?	1%	12	16µM*
O=C(CSc1ncc2c(n1)-c1ccccc1N(Cc1ccc(F)cc1)S2(=O)=O)c1ccc(Br)cc1	-10%	-13%	-25%	4%	.	?
COC(=O)c1cccc(N2C(=O)C[C@](Sc3ccc(C)cc3)(C(=O)OC)[C@H]2c2ccccc2)c1	.	.	?	.	7	23µM*
CCC(C)[C@H]1CNCCN1CC1(c2ccccc2)CC1 (some centres not stated)	4%	-7%	21µM*	-4%	-15	18µM*
COc1ccccc1NC(=O)c1nn(C)c2c1CS(=O)(=O)c1ccccc1-2	10%	-1%	-22%	4%	.	-18%
CCN(CC)S(=O)(=O)c1ccc(C)c(NC(=O)COC(=O)CN2C(=O)NC(C)(C)C2=O)c1	-42%	?	-5%	.	3	-13%
CN(CC(=O)Nc1ccc(Cl)c(C(F)(F)F)c1)C(=O)C1(c2ccccc2)CC1	-24%	?	?	-8%[0.505 µM]	-57*	16µM*
COc1ccc(C(=O)NCC(=O)N/N=C/c2c(C)[nH]c3ccccc23)cc1OC	-3%	-14%	-12%	6%	-7	-23%
CC(C)(C)OC(=O)NCCCCCc1cn(CC(=O)NCCCCCCCCCCC(=O)N2CCN(C(=O)OC(C)(C)C)CC2)nn1	-12%	-5%	5.8µM*	-10%	22	6.5µM*
CCC(C)(C)n1nnnc1CN1CCN(C(c2ccccc2)c2ccccc2)CC1	-19%	-2%	?	0%	11	21µM*
CC(CC(=O)N1CCN(c2ccccc2)CC1)S(=O)(=O)c1ccc2c(c1)NC(=O)CO2 (configuration not stated)	-21%	-28%	21µM*	0%	22	?
SMILES	HepG2 tox	TGFb inhibitor	TDP1 cell CPT	TDP1 inh	IL-1B inflam inh	DT40 TDP1 no CPT
CC(C)=NNc1ncnc2nc[nH]c12	9%	-5%	21µM*	.	89	15µM*
CCOc1cc(C(=O)Nc2ccc3nc(Nc4cccc(Cl)c4)cc(C)c3c2)cc(OCC)c1OCC	-16%	-8%	4.6µM*	1%	.	6.5µM*
Cc1cc(Cl)ccc1OCC(=O)N(Cc1ccco1)Cc1ccco1	-25%	-30%	?	7%	.	23µM*
COc1ccc(NC(=O)CC2C(=O)N(c3ccc(Cl)cc3)C(=S)N2CCc2ccccn2)cc1 (configuration not stated)	-21%	?	26µM*	0%	-12	?
CCN(CC)CCNc1cccc2sc3ccccc3c(=O)c12	-26%	2%	23µM*	.	0	18µM*
O=S(=O)(NCc1csc(-c2ccccc2)n1)c1ccccc1	-9%	.	2%	3%	.	-20%
Cc1ccccc1NS(=O)(=O)c1cc(C(=O)NCc2ccco2)ccc1C	-11%	7%	-26%	7%	-28	-6%
CC1CCN(c2ccccc2NC(=O)c2cc([N+](=O)[O-])ccc2N2CCOCC2)CC1	13%	-25%	?	7%	-8	16µM*
CCCn1c(C(C)Nc2nc(-c3cc(Cl)c(N)c(Cl)c3)cs2)nc2cc(Cl)c(N3CCCCC3)cc21 (configuration not stated)	-26%	-14%	18µM*	.	7	?
COC[C@H]1CCCN1c1ccc2c(c1)O[C@@H](COCc1ccccc1)CN([C@H](C)c1ccccc1)S2(=O)=O	.	.	9.2µM*	.	-9	13µM*
CCOC(=O)N1CCN(S(=O)(=O)c2ccc(C(=O)N(CCN(C)C)c3nc4ccc(CC)cc4s3)cc2)CC1	-42%	-7%	-12%	9%	-18	-5%
CC(C)(C)OC(=O)C[C@H]1C/C=C\C[C@@H](CC(=O)N(CCO)Cc2ccccc2)C(=O)N[C@H](C(C)(C)C)COC1=O	-3%	-18%	?	0%	2	15µM*
Cc1cccc2sc(NC(=O)CCNS(=O)(=O)c3cccs3)nc12	-18%	-21%	18µM*	4%	?	26µM*
O=C1Nc2ccccc2C1Cc1ccc(Br)cc1 (configuration not stated)	-24%	-27%	?	4%	.	?
